Biological target: Heat shock cognate 71 kDa protein (UniProt P11142)
Sequence (P11142 whole entry): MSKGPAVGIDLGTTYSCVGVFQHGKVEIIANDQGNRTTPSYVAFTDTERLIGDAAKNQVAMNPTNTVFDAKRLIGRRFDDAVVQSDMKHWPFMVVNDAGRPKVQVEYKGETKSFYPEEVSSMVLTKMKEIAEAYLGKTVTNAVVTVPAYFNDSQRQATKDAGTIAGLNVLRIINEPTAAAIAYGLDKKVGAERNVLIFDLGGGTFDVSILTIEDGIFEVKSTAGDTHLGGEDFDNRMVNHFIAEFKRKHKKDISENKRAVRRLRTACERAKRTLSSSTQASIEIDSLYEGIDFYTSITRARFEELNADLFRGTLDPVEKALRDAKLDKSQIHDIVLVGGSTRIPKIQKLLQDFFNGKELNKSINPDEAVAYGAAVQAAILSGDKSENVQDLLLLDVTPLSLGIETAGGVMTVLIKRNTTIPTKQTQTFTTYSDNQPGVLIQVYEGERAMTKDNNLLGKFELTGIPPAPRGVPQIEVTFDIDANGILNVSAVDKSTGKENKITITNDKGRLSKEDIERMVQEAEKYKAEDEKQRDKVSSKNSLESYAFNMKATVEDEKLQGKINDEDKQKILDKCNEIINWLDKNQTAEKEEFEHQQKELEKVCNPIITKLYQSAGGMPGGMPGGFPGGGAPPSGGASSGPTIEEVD

Glyceraldehyde-3-phosphate dehydrogenase, P04406, sequence (P04406 whole entry): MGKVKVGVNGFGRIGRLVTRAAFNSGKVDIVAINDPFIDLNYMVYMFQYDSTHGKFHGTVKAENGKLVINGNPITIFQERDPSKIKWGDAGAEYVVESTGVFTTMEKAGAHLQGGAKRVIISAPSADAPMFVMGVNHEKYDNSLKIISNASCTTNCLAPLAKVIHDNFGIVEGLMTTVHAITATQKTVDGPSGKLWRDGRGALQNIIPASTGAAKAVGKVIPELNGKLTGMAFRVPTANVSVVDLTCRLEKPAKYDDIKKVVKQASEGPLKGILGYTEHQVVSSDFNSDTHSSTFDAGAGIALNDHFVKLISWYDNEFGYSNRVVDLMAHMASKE

Listed as a hit, yes:
Thioredoxin, P10599
Glyceraldehyde-3-phosphate dehydrogenase, P04406
Heat shock 70 kDa protein 4L, O95757
